Laboratory results reported in PubChem BioAssay.

Experiment: fission yeast growth modulation, primary screen, strain 972, OD600, 24 h, no modulator (AID 1090);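 further: basal condition with compound alone and no growth modifier present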
Conditions: S. pombe 972 growth, higher = more signal, called active from +8 up or from −8 down
Further: test concentration not given here.

z-score, inactive:
COc1cccc([C@H]2Oc3ccc(OC)cc3C(=NO[C@@H](C)c3cn([C@H](CO)Cc4ccccc4)nn3)[C@@H]2O)c1 0.0329, COC(=O)CC=C[C@@H](C)[C@@H](C=NOC[C@H]1O[C@H](c2ccccc2)C=C[C@@H]1Oc1ccc(OC)cc1)NS(=O)(=O)c1ccc(C)cc1 0.321, C=CC1=C[C@H](O)[C@@H]2O[C@@H]2C12OCCCO2 0.199, COC(=O)CC=C[C@@H](C)[C@H](OCc1cccc(-c2ccccc2)c1)C1CCCCC1 -0.915, CC(C)CON=C1C[C@@H](O)[C@@H](O)[C@@H]2[C@@H]3C(=O)N(Cc4ccc5c(c4)OCO5)C(=O)[C@@H]3CC[C@H]12 0.754, COc1ccc(O[C@H]2C=C[C@@H](c3ccccc3)O[C@@H]2CON=C(C)C)cc1 -2.91, COC(=O)CC=C[C@@H](C)[C@@H](C=NOC(C)CN1CCCc2nc(C)c(C)cc21)OC (some centres undefined) 0.245, CC(C)(C)N1C(=O)[C@H]2[C@H]3[C@H](O)[C@H](O)CC(=NO[C@@H]4O[C@H](CO)[C@@H](O)[C@H](O)[C@H]4O)[C@H]3CC[C@H]2C1=O -1.05, C#CCCCON=C1C[C@@H](O)[C@@H](O)[C@@H]2[C@@H]3C(=O)N(C(C)(C)C)C(=O)[C@@H]3CC[C@H]12 -0.401, CCOC(=O)NN=C1C[C@@H](O)[C@@H](O)[C@@H]2[C@@H]3C(=O)N([C@@H](C)c4ccccc4)C(=O)[C@@H]3CC[C@H]12 0.366, COC(=O)[C@@H]1CC[C@H](C)[C@@H](c2ccc(C)cc2)N1C(=O)c1ccc(C=NO[C@H](C)c2cn([C@H](CO)Cc3ccccc3)nn2)cc1 0.0048, CCOC(=O)CCN1C(=O)[C@H]2[C@H]3[C@H](O)[C@H](O)CC(=NNC(=O)OCc4ccccc4)[C@@H]3CC[C@H]2C1=O 0.279, CC(C)=CCCC(C)=CCON=C1C[C@@H](O)[C@@H](O)[C@@H]2[C@@H]3C(=O)N(c4ccc(F)cc4F)C(=O)[C@@H]3CC[C@@H]12 -2.43, CCc1cc2c(nc1CC)CCN(CCC(C)=NO[C@H](C)c1cn([C@H](CO)Cc3ccccc3)nn1)C2 -0.484, COC(=O)[C@H](C)NC(=O)CCC1CC(OC(=O)NCCc2ccc(F)cc2)CC2(CCCC(COC(=O)NCCC(C)C)O2)O1 (some centres undefined) -0.148, CCN1C(=O)[C@@H]2[C@H]3C(=CC[C@@H]2C1=O)C1(OCCCO1)[C@H]1O[C@H]1[C@H]3O -6.63, CCCNC(=O)OC[C@H]1O[C@H](CCON=C(C)CCN2CCc3nc(CC)c(CC)cc3C2)C=C[C@@H]1Oc1ccc(OC)cc1 -2.36, COc1cccc([C@H]2Oc3ccc(OC)cc3C(=NO[C@H](C)c3cn([C@H](CO)Cc4ccccc4)nn3)[C@@H]2O)c1 0.226, Cc1ccc(S(=O)(=O)n2c3ccccc3c3nnc(C(=O)c4ccccc4)nc32)cc1 -0.683, CCOC(=O)[C@H](Cc1ccccc1)NC(=O)CCC1CC(OC(=O)NCc2ccc3c(c2)OCO3)CC2(CCCC(COC(=O)NCCc3ccccc3OC)O2)O1 (some centres undefined) 1.07, Cn1c(=O)n2n(c1=O)[C@H]1[C@H](O)[C@@H]3O[C@@H]3C(=O)[C@H]1CC2 0.595, C[C@@H]1CC[C@H]2C(=O)O[C@@H](Cc3ccccc3)CN2[C@H]1c1ccc(Br)cc1 -2.36, CCOC(=O)[C@H](CC(C)C)NC(=O)CCC1CC(OC(=O)NCCc2ccc(F)cc2)CC2(CCCC(COC(=O)NCCc3ccc(Cl)cc3)O2)O1 (some centres undefined) 0.485, CO[C@H]1COC(=O)[C@H](C)NC(=O)CC=C[C@@H](C)[C@H](OC)COC(=O)[C@@H](OCc2ccccc2)C=C[C@@H]1C -0.123, C#CCCCON=C1C[C@@H](O)[C@@H](O)[C@@H]2[C@@H]3C(=O)N(c4ccc(F)cc4F)C(=O)[C@@H]3CC[C@H]12 -1.41, O=C1C[C@@H](O)[C@@H](O)[C@@H]2[C@@H]3C(=O)N(Cc4ccc5c(c4)OCO5)C(=O)[C@@H]3CC[C@H]12 -0.587

Experiment: S. cerevisiae growth modulation with rapamycin, primary screen, strain BY4716, OD600, 96 h (AID 1091)
Conditions: higher = more signal, called active from +8 up or from −8 down

z-score, inactive:
COc1ccc(O[C@H]2C=C[C@@H](c3ccccc3)O[C@@H]2CON=CC[C@@H]2C=C[C@H](OC(C)=O)[C@@H](COC(C)=O)O2)cc1 0.721, CO[C@H]1COC(=O)CC=C[C@@H](C)[C@H](NS(=O)(=O)c2ccc(C)cc2)COC(=O)CCC[C@@H]1C -0.726, CON=CC[C@@H]1C=C[C@H](OC(C)=O)[C@@H](COC(C)=O)O1 0.35, C=COC[C@@H]1CN2[C@@H](CC[C@@H](C)[C@@H]2c2ccc(Br)cc2)C(=O)O1 -0.61, O=C1[C@H]2[C@H]3[C@H](O)[C@H](O)CC(=NOCc4ccccc4)[C@@H]3CC[C@H]2C(=O)N1Cc1ccc2c(c1)OCO2 -0.789, COC(=O)NCC=Cc1nc(CCCO)co1 0.214, CO[C@H]1COC(=O)CC=C[C@H](C)[C@@H](OC)COC(=O)[C@@H](C)COC(=O)CC=C[C@@H]1C -0.487, COC(=O)[C@@H]1CC[C@H](C)[C@@H](c2ccc(C)cc2)N1C(=O)c1ccc(C=NOC[C@@H](C)[C@H](OCc2ccccc2)C(C)C)cc1 -1.51, COC(=O)CC=C[C@@H](C)[C@@H](C=NO[C@@H]1O[C@H](COC(C)=O)[C@@H](OC(C)=O)[C@H](OC(C)=O)[C@H]1OC(C)=O)NS(=O)(=O)c1ccc(C)cc1 -0.615, CCOC(=O)[C@H](CC(C)C)NC(=O)CCC1CC(OC(=O)NCc2cccc3ccccc23)CC2(CCCC(COC(=O)NCCOc3ccccc3)O2)O1 (some centres undefined) 0.231, COc1cccc([C@H]2Oc3ccc(OC)cc3C(=NO[C@@H](C)c3cn([C@H](CO)Cc4ccccc4)nn3)[C@@H]2O)c1 0.0485, COC(=O)CC=C[C@@H](C)[C@@H](C=NOC[C@H]1O[C@H](c2ccccc2)C=C[C@@H]1Oc1ccc(OC)cc1)NS(=O)(=O)c1ccc(C)cc1 -0.382, C=CC1=C[C@H](O)[C@@H]2O[C@@H]2C12OCCCO2 -0.138, COC(=O)CC=C[C@@H](C)[C@H](OCc1cccc(-c2ccccc2)c1)C1CCCCC1 1.45, CC(C)CON=C1C[C@@H](O)[C@@H](O)[C@@H]2[C@@H]3C(=O)N(Cc4ccc5c(c4)OCO5)C(=O)[C@@H]3CC[C@H]12 0.329, COc1ccc(O[C@H]2C=C[C@@H](c3ccccc3)O[C@@H]2CON=C(C)C)cc1 0.0212, COC(=O)CC=C[C@@H](C)[C@@H](C=NOC(C)CN1CCCc2nc(C)c(C)cc21)OC (some centres undefined) 0.0448, CC(C)(C)N1C(=O)[C@H]2[C@H]3[C@H](O)[C@H](O)CC(=NO[C@@H]4O[C@H](CO)[C@@H](O)[C@H](O)[C@H]4O)[C@H]3CC[C@H]2C1=O -0.235, C#CCCCON=C1C[C@@H](O)[C@@H](O)[C@@H]2[C@@H]3C(=O)N(C(C)(C)C)C(=O)[C@@H]3CC[C@H]12 -0.0894, CCOC(=O)NN=C1C[C@@H](O)[C@@H](O)[C@@H]2[C@@H]3C(=O)N([C@@H](C)c4ccccc4)C(=O)[C@@H]3CC[C@H]12 -0.222, COC(=O)[C@@H]1CC[C@H](C)[C@@H](c2ccc(C)cc2)N1C(=O)c1ccc(C=NO[C@H](C)c2cn([C@H](CO)Cc3ccccc3)nn2)cc1 0.619, CCOC(=O)CCN1C(=O)[C@H]2[C@H]3[C@H](O)[C@H](O)CC(=NNC(=O)OCc4ccccc4)[C@@H]3CC[C@H]2C1=O -0.598, CC(C)=CCCC(C)=CCON=C1C[C@@H](O)[C@@H](O)[C@@H]2[C@@H]3C(=O)N(c4ccc(F)cc4F)C(=O)[C@@H]3CC[C@@H]12 -0.496, CCc1cc2c(nc1CC)CCN(CCC(C)=NO[C@H](C)c1cn([C@H](CO)Cc3ccccc3)nn1)C2 -0.112, COC(=O)[C@H](C)NC(=O)CCC1CC(OC(=O)NCCc2ccc(F)cc2)CC2(CCCC(COC(=O)NCCC(C)C)O2)O1 (some centres undefined) -0.104, CCN1C(=O)[C@@H]2[C@H]3C(=CC[C@@H]2C1=O)C1(OCCCO1)[C@H]1O[C@H]1[C@H]3O 1.66, CCCNC(=O)OC[C@H]1O[C@H](CCON=C(C)CCN2CCc3nc(CC)c(CC)cc3C2)C=C[C@@H]1Oc1ccc(OC)cc1 0.156, COc1cccc([C@H]2Oc3ccc(OC)cc3C(=NO[C@H](C)c3cn([C@H](CO)Cc4ccccc4)nn3)[C@@H]2O)c1 -1.21, Cc1ccc(S(=O)(=O)n2c3ccccc3c3nnc(C(=O)c4ccccc4)nc32)cc1 0.881, CCOC(=O)[C@H](Cc1ccccc1)NC(=O)CCC1CC(OC(=O)NCc2ccc3c(c2)OCO3)CC2(CCCC(COC(=O)NCCc3ccccc3OC)O2)O1 (some centres undefined) 1.52, Cn1c(=O)n2n(c1=O)[C@H]1[C@H](O)[C@@H]3O[C@@H]3C(=O)[C@H]1CC2 0.672, C[C@@H]1CC[C@H]2C(=O)O[C@@H](Cc3ccccc3)CN2[C@H]1c1ccc(Br)cc1 -0.882, CCOC(=O)[C@H](CC(C)C)NC(=O)CCC1CC(OC(=O)NCCc2ccc(F)cc2)CC2(CCCC(COC(=O)NCCc3ccc(Cl)cc3)O2)O1 (some centres undefined) -0.518
